Source: PubChem BioAssay
Activity calls are given as the source filed them. Unless noted, no rule for the calls is given here.

Key:
[1] = anti-His antibody binders, primary screen, artefact control for SMM control protein annotation, biochemical, small-molecule microarray, 635 nm fluorescence (AID 1128); conditions: anti-His Alexa647 antibody binding, higher = more signal;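 also: score merges feature fluorescence with signal-to-noise for each printed compound spot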
[2] = system: Human papillomavirus type 1a E7 protein (residues 1-88); assay: HPV1a E7 small-molecule binders, primary screen, biochemical, small-molecule microarray, residues 1-88, 635 nm (AID 1129); conditions: small-molecule microarray binding, fluorescence 635 nm; higher = more signal
[3] = molecular target: Focal adhesion kinase 1 (Homo sapiens) (UniProt Q05397); assay: small-molecule microarray binders of FAK, primary screen, biochemical, 635/667 nm fluorescence, BSA, DTT (AID 1130); conditions: PTK2 binding, 635 nm fluorescence, higher = more signal;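 also: composite of spot emission at 667 nm and signal to noise over triplicate slides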
[4] = system: Fibrinogen (Alexa647-labelled); assay: fibrinogen binders on compound microarrays, profiling panel, artefact control for SMM control-protein annotation, biochemical, small-molecule microarray, 635/667 nm fluorescence (AID 1131); conditions: fibrinogen-A647 binding fluorescence, higher = more signal;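 also: z-score merges 667 nm fluorescence with per-spot signal-to-noise over triplicate slides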
[5] = molecular target: Follistatin (Homo sapiens) (UniProt P19883); assay: follistatin binders on small-molecule microarrays, primary screen, biochemical, small-molecule microarray, 635/667 nm fluorescence (AID 1132); conditions: FST binding, 635 nm fluorescence, higher = more signal
[6] = molecular target: Fibroblast growth factor 2 (Homo sapiens) (UniProt P09038); assay: FGF2 binders on small-molecule microarrays, primary screen, biochemical, small-molecule microarray, 635/667 nm fluorescence (AID 1133); conditions: small-molecule microarray binding, FGF2, fluorescence 635/667; higher = more signal
[7] = mitochondrial membrane potential change in A549 cells, profiling panel, cell-based, JC-1 fluorescence, basal, 24 h, 100 nL (AID 1138); conditions: higher = more signal;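 also: A549 lung adenocarcinoma cells under basal conditions with no added stimulus; test concentration not given here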
Lefty1 = Lefty1 binders on small-molecule microarrays, primary screen, biochemical, small-molecule microarray, 635/667 nm fluorescence (AID 1139); conditions: small-molecule microarray binding, fluorescence 635/667; higher = more signal
[8] = system: wheat germ agglutinin (Triticum aestivum), Alexa647-labelled; assay: wheat germ agglutinin binders on compound microarrays, profiling panel, artefact control for SMM control-protein annotation, biochemical, small-molecule microarray, 635/667 nm fluorescence (AID 1140); conditions: WGA-A647 binding, 635 nm fluorescence, higher = more signal;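 also: score merges 667 nm feature emission with signal to noise over triplicate slides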
[9] = molecular target: Luciferin 4-monooxygenase (Photinus pyralis) (UniProt P08659); assay: firefly luciferase enzyme inhibitors, primary screen, biochemical, luminescence, purified enzyme, 2006 set (AID 1141); conditions: SteadyGlo luminescence, 30 min, higher = more signal, called active from +8 up or from −8 down;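 also: cell-free assay with purified firefly luciferase at 100 ng per well in PBS; test concentration not given here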
[10] = system: Wnt5a (protein binding on small-molecule microarray); assay: Wnt5a binders on small-molecule microarray, primary screen, biophysical, 635/667 nm fluorescence (AID 1142); conditions: 635 nm fluorescence, higher = more signal;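 also: fluorescence read at 667 nm with signal to noise per printed feature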
[11] = cell viability in Huh7 cells, primary screen, cytotoxicity control for HCV replication inhibitor project, CellTiter-Glo luminescence, basal, 48 h (AID 1143); conditions: Huh7 HCV replicon, higher = more signal, called active from +8 up or from −8 down;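 also: Huh7 hepatoma cells carrying a hepatitis C replication reporter with no stimulus; test concentration not given here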
[12] = P. aeruginosa biofilm formation inhibitors, primary screen, PAO1 strain, BacTiter-Glo luminescence, LB-PBS (AID 1144); conditions: 12 h, higher = more signal
[13] = CREB reporter modulators without forskolin, primary screen, cell-based, PC12, CRE-LacZ reporter, unstimulated (AID 1145); conditions: no forskolin, luminescence, 4.5 h, higher = more signal, called active from +8 up or from −8 down
[14] = CREB reporter modulators under forskolin, primary screen, cell-based, PC12, CRE-LacZ reporter, forskolin-stimulated (AID 1146); conditions: luminescence, 4.5 h, higher = more signal, called active from +8 up or from −8 down;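 also: PC12 cells with 6xCRE LacZ reporter stimulated by forskolin 10 µM; beta-galactosidase reporter signal reflecting CREB driven transcription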
[15] = molecular target: Streptavidin (Streptomyces avidinii) (UniProt P22629); assay: streptavidin binders on small-molecule microarray, primary screen, artefact control for SMM compound annotation, biophysical, 635/667 nm fluorescence (AID 1147); conditions: streptavidin binding, higher = more signal;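 also: signal reflects streptavidin binding to arrayed compounds as a control protein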
[16] = small-molecule binders of probe aInhba, primary screen, biochemical, small-molecule microarray, 635/667 nm fluorescence (AID 1148); conditions: higher = more signal;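 also: score merges 667nm spot fluorescence with signal-to-noise for antibody binding to printed compounds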
Torsin-1A (Homo sapiens) [17] = molecular target: Torsin-1A (Homo sapiens) (UniProt O14656); assay: torsin A binders from cell lysate, primary screen, small-molecule microarray, wild-type, 635/667 nm (AID 1149); conditions: COS7 hTOR1A-WT lysate, 635 nm fluorescence, higher = more signal
Torsin-1A (Homo sapiens) [18] = molecular target: Torsin-1A (Homo sapiens) (UniProt O14656); assay: small-molecule binders of mutant TOR1A in lysate, primary screen, cell lysate, small-molecule microarray, COS7 lysate, 635/667 nm fluorescence (AID 1150); conditions: COS7 hTOR1A mutant lysate, 635 nm fluorescence, higher = more signal;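 also: score pools 667 nm emission and signal to noise measuring lysate protein binding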
[19] = system: Sonic hedgehog protein (Shh); assay: small-molecule binders of Shh protein, primary screen, biochemical, small-molecule microarray, 635/667 nm fluorescence (AID 1151); conditions: small-molecule microarray binding, 635 nm fluorescence; higher = more signal;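 also: Shh protein binding to compounds spotted on small-molecule microarray slides; score combines spot fluorescence intensity with signal-to-noise across triplicate slides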

Sequence of Follistatin (Homo sapiens) (P19883 whole entry, looked up): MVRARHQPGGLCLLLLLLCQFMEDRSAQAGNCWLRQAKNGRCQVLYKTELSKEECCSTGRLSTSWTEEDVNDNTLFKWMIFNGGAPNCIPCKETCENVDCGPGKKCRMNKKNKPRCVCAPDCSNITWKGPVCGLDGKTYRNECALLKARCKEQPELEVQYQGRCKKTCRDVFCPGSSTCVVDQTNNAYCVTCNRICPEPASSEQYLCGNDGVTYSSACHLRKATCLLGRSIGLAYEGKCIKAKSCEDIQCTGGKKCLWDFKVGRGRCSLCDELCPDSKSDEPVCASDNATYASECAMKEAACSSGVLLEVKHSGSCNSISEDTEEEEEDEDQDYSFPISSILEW
Sequence of Torsin-1A (Homo sapiens) (O14656 whole entry, looked up): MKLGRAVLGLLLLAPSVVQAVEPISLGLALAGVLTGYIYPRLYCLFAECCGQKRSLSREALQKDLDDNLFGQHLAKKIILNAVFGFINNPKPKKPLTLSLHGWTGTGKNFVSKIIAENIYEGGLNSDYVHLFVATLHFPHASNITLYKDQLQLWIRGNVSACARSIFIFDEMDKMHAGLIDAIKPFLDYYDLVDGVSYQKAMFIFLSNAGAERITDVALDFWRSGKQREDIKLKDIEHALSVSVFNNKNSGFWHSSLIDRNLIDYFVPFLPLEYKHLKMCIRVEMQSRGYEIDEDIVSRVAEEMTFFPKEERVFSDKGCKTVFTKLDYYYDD
Sequence of Fibroblast growth factor 2 (Homo sapiens) (P09038 whole entry, looked up): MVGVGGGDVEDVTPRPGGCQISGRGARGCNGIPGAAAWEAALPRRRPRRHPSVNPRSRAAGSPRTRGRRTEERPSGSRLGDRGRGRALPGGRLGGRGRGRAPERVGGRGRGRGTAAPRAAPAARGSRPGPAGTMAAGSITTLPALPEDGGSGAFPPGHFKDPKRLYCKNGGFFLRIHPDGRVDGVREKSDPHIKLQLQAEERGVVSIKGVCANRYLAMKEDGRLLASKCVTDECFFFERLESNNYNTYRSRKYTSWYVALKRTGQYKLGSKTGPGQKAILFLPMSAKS
Sequence of Streptavidin (Streptomyces avidinii) (P22629 whole entry, looked up): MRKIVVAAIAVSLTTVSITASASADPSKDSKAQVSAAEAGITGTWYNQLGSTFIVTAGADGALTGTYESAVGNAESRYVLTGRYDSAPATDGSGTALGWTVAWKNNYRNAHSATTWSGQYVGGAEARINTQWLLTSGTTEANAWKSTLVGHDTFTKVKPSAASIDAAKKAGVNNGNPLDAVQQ
Sequence of Luciferin 4-monooxygenase (Photinus pyralis) (P08659 whole entry, looked up): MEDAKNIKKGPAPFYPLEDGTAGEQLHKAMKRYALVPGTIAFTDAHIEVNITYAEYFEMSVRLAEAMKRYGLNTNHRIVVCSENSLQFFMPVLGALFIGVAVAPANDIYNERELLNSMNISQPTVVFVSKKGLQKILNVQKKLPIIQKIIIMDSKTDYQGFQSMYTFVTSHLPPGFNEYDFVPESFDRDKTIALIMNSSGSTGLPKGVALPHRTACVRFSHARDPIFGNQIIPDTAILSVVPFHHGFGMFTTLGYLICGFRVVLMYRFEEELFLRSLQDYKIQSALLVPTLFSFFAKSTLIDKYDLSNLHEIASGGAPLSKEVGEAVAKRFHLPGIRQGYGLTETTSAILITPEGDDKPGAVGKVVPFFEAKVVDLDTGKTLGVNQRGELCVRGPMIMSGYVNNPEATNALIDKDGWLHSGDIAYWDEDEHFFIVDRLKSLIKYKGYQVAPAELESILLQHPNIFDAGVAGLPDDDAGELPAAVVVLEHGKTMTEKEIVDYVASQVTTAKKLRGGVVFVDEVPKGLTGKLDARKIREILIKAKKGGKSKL
Sequence of Focal adhesion kinase 1 (Homo sapiens) (Q05397 whole entry, looked up): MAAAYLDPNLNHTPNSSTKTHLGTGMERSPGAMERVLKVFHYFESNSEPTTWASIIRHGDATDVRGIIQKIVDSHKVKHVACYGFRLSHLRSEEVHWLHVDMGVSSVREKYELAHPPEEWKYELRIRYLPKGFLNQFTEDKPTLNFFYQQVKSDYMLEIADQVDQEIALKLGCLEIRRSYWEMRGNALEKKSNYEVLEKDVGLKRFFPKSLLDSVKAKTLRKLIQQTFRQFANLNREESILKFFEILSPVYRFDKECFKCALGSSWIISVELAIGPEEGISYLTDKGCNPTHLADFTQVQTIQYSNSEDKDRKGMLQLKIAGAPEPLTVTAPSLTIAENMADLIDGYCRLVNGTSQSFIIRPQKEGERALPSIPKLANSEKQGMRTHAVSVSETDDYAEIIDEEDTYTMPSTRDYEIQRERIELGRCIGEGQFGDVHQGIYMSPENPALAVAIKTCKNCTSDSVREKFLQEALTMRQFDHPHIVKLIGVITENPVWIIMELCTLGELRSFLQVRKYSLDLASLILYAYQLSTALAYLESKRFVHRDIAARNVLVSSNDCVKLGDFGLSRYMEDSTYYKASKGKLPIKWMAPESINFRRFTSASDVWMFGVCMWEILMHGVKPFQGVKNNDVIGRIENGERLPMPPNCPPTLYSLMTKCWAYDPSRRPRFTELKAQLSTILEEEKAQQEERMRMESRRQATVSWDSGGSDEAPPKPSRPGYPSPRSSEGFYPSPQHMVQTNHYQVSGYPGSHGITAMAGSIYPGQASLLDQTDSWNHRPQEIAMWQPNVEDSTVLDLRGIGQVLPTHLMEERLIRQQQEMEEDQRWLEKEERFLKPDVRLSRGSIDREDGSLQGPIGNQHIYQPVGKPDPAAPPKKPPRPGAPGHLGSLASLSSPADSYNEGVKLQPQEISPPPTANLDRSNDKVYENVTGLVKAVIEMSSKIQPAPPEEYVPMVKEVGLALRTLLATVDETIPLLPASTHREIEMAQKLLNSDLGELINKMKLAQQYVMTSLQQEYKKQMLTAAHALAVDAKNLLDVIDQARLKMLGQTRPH

| SMILES | composite z-score [1] | composite z-score [2] | composite z-score [3] | composite z-score [4] | composite z-score [5] | composite z-score [6] | z-score [7] | composite z-score (Lefty1) | composite z-score [8] | z-score [9] | composite z-score [10] | z-score [11] | z-score [12] | z-score [13] | z-score [14] | composite z-score [15] | composite z-score [16] | composite z-score (Torsin-1A (Homo sapiens) [17]) | composite z-score (Torsin-1A (Homo sapiens) [18]) | composite z-score [19] |
| --- | --- | --- | --- | --- | --- | --- | --- | --- | --- | --- | --- | --- | --- | --- | --- | --- | --- | --- | --- | --- |
| O=C(O)[C@H]1C[C@H]2C(=O)N3CCC[C@H]3C(=O)N2[C@H]1c1ccc(O)cc1 | 0.0617 | -0.94 | -0.222 | -1.83 | -0.374 | -0.879 | 1.62 | -0.801 | -0.842 | -2.53 (inactive) | -0.32 | -0.44 (inactive) | -0.0598 (inactive) | -0.122 (inactive) | -0.233 (inactive) | -1.29 | -0.122 | 0.244 | 0.109 | 0.0164 |
| C[C@H]1C2[C@H](Cc3ccccc3)NC(=O)[C@]23C(=O)NCC(=O)N2CCC[C@H]2C(=O)NC/C=C/CCC/C=C/C3[C@@H]2O[C@]12C (stereo not given in full) | 0.295 | -1.28 | -0.502 | -0.489 | -0.0491 | -0.0881 | -0.979 | -0.0374 | -0.704 | -0.44 (inactive) | -0.376 | -1.02 (inactive) | 0.785 (inactive) | 1.32 (inactive) | -1.25 (inactive) | -1.3 | -0.179 | -0.793 | -0.333 | 0.468 |
| C#CCNCc1ccccc1 | 0.3 | 0.736 | -0.101 | -0.395 | 0.065 | 0.166 | 0.588 | 0.0644 | -0.219 | -0.352 (inactive) | -0.0766 | -0.0359 (inactive) | 1.16 (inactive) | -0.882 (inactive) | 0.531 (inactive) | 0.202 | -0.134 | 0.335 | 0.442 | 0.442 |
| C#CCN1[C@H](/C=C/C2CC2)[C@H](Cc2ccccc2)OC(=O)[C@@H]1Cc1ccccc1 | 0.924 | 0.743 | 0.229 | 0.884 | 0.578 | 0.242 | 3.8 | 0.536 | -0.153 | -0.373 (inactive) | -0.18 | -3.28 (inactive) | 0.854 (inactive) | 1.04 (inactive) | 1.29 (inactive) | -0.929 | -0.0675 | 0.349 | 0.429 | 1.12 |
| COCCOC(=O)N1C(=O)[C@@]2(c3cc(C#CC4(O)CCCCCC4)ccc31)[C@H](C(=O)Nc1nc3ccccc3s1)[C@H]1C(=O)O[C@H](c3ccccc3)[C@H](c3ccccc3)N1[C@@H]2c1ccccc1OCCO | 2.46 | 1.2 | 0.823 | 0.981 | 1.01 | 1.37 | -1.13 | 0.581 | 1.08 | -3.04 (inactive) | 0.82 | -2.5 (inactive) | 0.451 (inactive) | 0.212 (inactive) | -0.192 (inactive) | 0.845 | -0.0762 | 0.61 | 0.144 | 0.976 |
| Cc1ccc(S[C@]2(C(=O)O)CC(=O)N(C(C)C)[C@@H]2c2ccc(CO)cc2)cc1 | 0.715 | -0.386 | 0.104 | -0.307 | 0.0281 | -0.129 | -0.233 | -0.0075 | 0.557 | 0.568 (inactive) | -0.201 | -2.62 (inactive) | -2.2 (inactive) | -0.206 (inactive) | -0.244 (inactive) | -0.186 | -0.147 | -0.366 | 1.12 | -0.317 |
| COc1ccc(C(O)C2C=CC3C(=O)N(C)C(=O)C3N2N(c2ccccc2)c2ccccc2)c2ccccc12 (stereo not given) | 2.54 | -0.172 | -0.278 | 0.384 | 1.41 | 0.392 | 0.419 | 1.09 | 1.07 | -0.091 (inactive) | 0.151 | 0.497 (inactive) | -0.347 (inactive) | 0.246 (inactive) | 1.1 (inactive) | 0.797 | 0.0342 | 0.415 | 0.526 | 1.11 |
| COC(=O)C(CC#Cc1ccc2c(c1)[C@]1(C(=O)N2)[C@H](c2ccccc2OCCO)N2[C@H](c3ccccc3)[C@H](c3ccccc3)OC(=O)[C@H]2[C@@H]1C(N)=O)C(=O)OC | 1.6 | 1.22 | 0.473 | 0.711 | 0.619 | 0.168 | -0.153 | -0.0878 | 1.15 | -0.821 (inactive) | 0.136 | -5.98 (inactive) | 0.502 (inactive) | -0.0515 (inactive) | 1.02 (inactive) | 1.5 | 1.26 | 0.412 | 0.434 | 0.111 |
| CC(=O)NCCCC[C@@H]1NC(=O)[C@H]2C[C@@H](C(=O)O)[C@@H](c3ccc(O)cc3)N2C1=O | 2.26 | 1.21 | 0.626 | 0.584 | 1.32 | 1.67 | -0.738 | 1.45 | 0.478 | -3.39 (inactive) | 0.176 | -0.798 (inactive) | -0.0331 (inactive) | 5.71 (inactive) | 7.82 (inactive) | 0.481 | 0.0589 | 0.928 | 1.69 | 2.02 |
| O=C1C2C=CC(C(O)c3ccc(F)cc3)N(Nc3ccc([N+](=O)[O-])cc3)C2C(=O)N1c1ccccc1 (stereo not given) | 1.76 | 0.705 | 0.789 | 1.02 | 0.282 | -0.0449 | -0.433 | 0.16 | 1.09 | 1.43 (inactive) | 0.241 | -0.0129 (inactive) | -0.615 (inactive) | -0.415 (inactive) | 0.15 (inactive) | 1.39 | 0.0487 | -0.232 | 0.187 | -0.241 |
